This is part of a sample that, as a whole, favours compounds with a hit. Of some 83,000 tested, about 20% had one in any assay.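 In brief: 96-well plates, 48 h treatment, single concentration, percent growth endpoint.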 A number with no mark means an inactive call. Calls of active or inactive are those of the source. The calls were made as follows: active = growth percent below 10; inactive = the rest.
Tests used:
Assay in all cases: NCI-60 one-dose screen, 48 h (100 = growth as untreated, 0 = no growth, -100 = all killed)
Conditions in all cases: 10 µM unless noted
[1] = tested on: DU-145 prostate
[2] = tested on: K-562 leukemia
[3] = tested on: MALME-3M melanoma
[4] = tested on: MDA-MB-231 breast
[5] = tested on: RXF 393 renal
[6] = tested on: SF-268 CNS
[7] = tested on: SF-295 CNS
[8] = tested on: SF-539 CNS
[9] = tested on: UACC-257 melanoma
[10] = tested on: M14 melanoma

| SMILES | growth [1] | growth [2] | growth [3] | growth [4] | growth [5] | growth [6] | growth [7] | growth [8] | growth [9] | growth [10] |
| --- | --- | --- | --- | --- | --- | --- | --- | --- | --- | --- |
| COC(=O)c1ccc2c(C(=Nc3ccc(N(C)C(=O)CN4CCN(C)CC4)cc3)c3ccccc3)c(O)[nH]c2c1 | 78.3% | 3.75% (active) | 54.2% | 54.8% | 15.1% | 42.8% | 84.1% | 36.1% | 23% | 50.9% |
| C=CCn1c(=O)c2cnc(Nc3ccc(N4CCN(C)CC4)cc3)nc2n1-c1cccc(C(C)(C)O)n1 | 17.2% | 1.55% (active) | 44.8% | 9.62% (active) | -27.1% (active) | 30.7% | 34.8% | -26.3% (active) | 46.1% | 9.79% (active) |
| Nc1ccc(S(=O)(=O)O)c2cc(S(=O)(=O)O)cc(O)c12 | 105% | 117% | 109% | 106% | 114% | 111% | 110% | 95.8% | 109% | 90.7% |
| Cc1c(Cn2c(C)nc3c(C(=O)O)cc(N4CCOCC4)cc32)cccc1C(F)(F)F | 108% | 87.4% | 91.8% | 110% | 27.3% | 88.6% | 75.1% | 113% | 79% | 89% |
| Ic1ccccc1-c1ccccc1 | 114% | 104% | 95% | 102% | 105% | 105% | 122% | 108% | 99% | 103% |
| Cc1[nH]c(/C=C2\C(=O)Nc3ccc(F)cc32)c(C)c1C(=O)NC[C@H](O)CN1CCOCC1 | 31.3% | 24% | -7.48% (active) | 29.8% | -17.1% (active) | 40.9% | 64% | 28% | 42.3% | 7.61% (active) |
| C/C(=C(/c1ccc(Cl)cc1)c1ccc(OCCN2CCCC2)cc1)c1ccccc1 | 86.4% | 6.72% (active) | 62.4% | 61.3% | 66.6% | 87.9% | 77.5% | 58.8% | 44.7% | 28.3% |
| CCCCN1C(=O)c2cccc3c(-c4ccc5c(c4)ncn5C4CCCCC4)ccc(c23)C1=O | 101% | 86% | 95.4% | 108% | 118% | 106% | 96.7% | 101% | 103% | 92.1% |
| CC1(O)CC(c2nc(-c3ccc4ccc(-c5ccccc5)nc4c3)c3c(N)nccn23)C1 (stereo not given) | 34.1% | 36.9% | 30.4% | 28.7% | 2.73% (active) | 44.1% | 46.7% | -2.47% (active) | 25.7% | 42.5% |
| CNC(=O)c1c(C)oc2cc(Oc3ncnc4cc(OC)c(OC)cc34)ccc12 | 101% | 88.4% | 104% | 101% | 66.4% | 70.7% | 96% | 41.6% | 86.6% | 98.2% |
| COc1ccc(S(=O)(=O)N(C(C)=O)c2ccccc2/C=C/c2cc[n+]([O-])cc2)cc1 | 16% | 7.61% (active) | 47% | 45.6% | -5.21% (active) | 34.6% | 13.7% | -30.4% (active) | 65.5% | -14.3% (active) |
| COc1cc(Nc2ncc(F)c(Nc3ccc4c(n3)NC(=O)C(C)(C)O4)n2)cc(OC)c1OC | 48.8% | 66.5% | 88.7% | 41.7% | -40.3% (active) | 29.8% | 59.9% | -14.8% (active) | 57.1% | 57.5% |
| Cn1cnc(-c2cc3nccc(Oc4ccc(NC(=S)NC(=O)Cc5ccccc5)cc4F)c3s2)c1 | 104% | 6.69% (active) | 86.3% | 81.2% | 87.1% | 84.3% | 52.5% | 58.7% | 60.5% | 96.5% |
| O=C(c1c(F)ccc(NS(=O)(=O)N2CC[C@@H](F)C2)c1F)c1c[nH]c2ncc(-c3cnc(C4CC4)nc3)cc12 | 49.9% | 15.8% | 0.406% (active) | 35.5% | 10% | 49.4% | 42.8% | 53.5% | -21.3% (active) | -0.512% (active) |
| Cn1cc(-c2cnn3c(N)c(Br)c([C@@H]4CCCNC4)nc23)cn1 | 37.1% | 17.9% | 50.4% | 35.3% | -2.46% (active) | 60.1% | 24.1% | 22.6% | 70.7% | 33.4% |
| Nc1ncnc2c1c(-c1cccc(OCc3ccccc3)c1)cn2C1CC(CN2CCC2)C1 (stereo not given) | 44.5% | -45.7% (active) | -79.7% (active) | 3.88% (active) | -16.4% (active) | 17.3% | -47.3% (active) | -84.4% (active) | -79.4% (active) | -78.1% (active) |
| COC[C@@H](C)n1c(C2CCOCC2)nc2c1C1C=C(OC)C(c3c(C)noc3C)=CC1N=C2 (stereo not given in full) | 65.5% | 33.6% | 41.2% | 25% | 55.9% | 62.4% | 45.4% | 34.5% | 41.4% | 42.4% |
| CNC(=O)c1ccccc1Nc1nc(Nc2ccc3c(c2OC)CCC[C@H](N2CCN(CCO)CC2)C3)ncc1Cl | 18.7% | -43.9% (active) | -52.1% (active) | -19.4% (active) | -23.3% (active) | 17.3% | -63.7% (active) | -41.7% (active) | -75.8% (active) | -69% (active) |
| CCN(CC)CCOc1ccc(/C(=C(\C)c2ccc(Cl)cc2)c2ccc(Cl)cc2)cc1 | 97.2% | 7.09% (active) | 87.2% | 84.3% | 51.2% | 80.7% | 65.2% | 67% | 96.1% | 71% |
| Cc1cccc(C)c1N1C(c2ccccc2)=NNC12C=CC(=O)c1c(O)cccc12 (stereo not given) | 93.7% | 46.5% | 62.7% | 91.9% | 105% | 84.3% | 61.3% | 67.1% | 58.5% | 54.2% |
| O=c1sn(-c2cccc3ccccc23)c(=O)n1Cc1ccccc1 | 108% | 9.59% (active) | 96.5% | 101% | 99.3% | 105% | 105% | 114% | 89.2% | 89.8% |
| COc1cc2nc(Nc3cccc(Cl)c3)nc(N)c2cc1OC | 32.3% | 24% | 107% | 60.3% | 45.4% | 77.1% | 108% | 90.3% | 90.3% | 78.4% |
| CNc1ncc2cc(-c3cc(NC(=O)NCCC(C)(C)C)c(F)cc3C)c(C)nc2n1 | 32.6% | 3.92% (active) | 1.23% (active) | 1.7% (active) | -23.3% (active) | 26.5% | 25.5% | 27.5% | -10.3% (active) | -12.4% (active) |
| CCN1CCN(Cc2ccc(NC(=O)Nc3nc(-c4cc(OC)c(OC)c(OC)c4)cs3)cc2C(F)(F)F)CC1 | 38.7% | -9.87% (active) | -49.8% (active) | -13.8% (active) | 22.6% | 34.8% | -38% (active) | -6.61% (active) | -13.1% (active) | -78.6% (active) |
| COc1cc(NC2CCC(=O)N2c2ccc(Cl)cc2Cl)cc(OC)c1OC (stereo not given) | 103% | 106% | 93.3% | 111% | 120% | 98.7% | 101% | 101% | 99.1% | 94.9% |
| CCc1cc2c(cc1N1CCC(N3CCOCC3)CC1)C(C)(C)c1[nH]c3cc(C#N)ccc3c1C2=O | 10.1% | 2.08% (active) | -27.4% (active) | -7.59% (active) | -1.05% (active) | -2.19% (active) | -3.18% (active) | -71.8% (active) | -20% (active) | -26.1% (active) |
| C[C@@H]1COCCN1c1cc(C2([S@](C)(=N)=O)CC2)nc(-c2ccnc3[nH]ccc23)n1 | 17.5% | 10.8% | 43.1% | 48% | -28.4% (active) | 43.5% | 19% | 1.29% (active) | 52.8% | 10.6% |

From PubChem BioAssay (NCI)
